# An excerpt weighted towards active compounds, which were near 2.7% of everything screened.
# TGFb SMAD3 inh = blocks TGF-b signaling. HepG2 CAGA-GFP TGF-b/SMAD3 reporter, GFP fluorescence, 18 h; TGF-beta stimulated, 500 pg/mL final. Potency, µM (doses to about 46.1 µM), hits mostly inhibitors. hit rate 1.2% among 410,000. AID 588855; note: nearly all actives have a fitted effect of over 65% in size
#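 Using HEPG2 CAGA-GFP reporter cells at 1000 cells/well, we pinned test compounds, stimulated with recombinant TGF-beta (500 pg/mL final) and measured total well GFP after 18 h.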
# HepG2 viability = kills HepG2 cells in TGF-b inhibitor counter-screen. hit rate 0.76% among 410,000. HepG2 CAGA-GFP viability, ATP luminescence, 18 h. Potency, µM (titrated, usually from 46.1 µM), most hits filed as cytotoxic. AID 588856
#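 CellTiter-Glo luminescence gave cytotoxicity after 18 hours at 37 degrees C. The cells were HepG2 CAGA-GFP in 1% FBS DMEM, stimulated with 500 pg/mL TGF-beta after compound addition. %Activity was normalised to no-cell wells (complete cell-killing) and DMSO (no toxicity), and curves were fitted and classified.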
# S2 tox = viability counter-screen for ATXN expression inhibitors; hit rate 0.49% among 400,000; S2 cells (HEK-293 line with an ATXN2-luciferase reporter) viability, CellTiter-Fluor protease fluorescence, 24 h; Potency, µM (highest dose often 56.7 µM), most hits filed as cytotoxic; note: nearly all actives have a fitted effect of over 40% in size
# ATXN2 expr inh = reduces ATXN2 reporter expression in HEK-293 cells | hit rate 0.72% among 360,000 | Potency, µM (series often up to 57 µM), most hits filed as inhibitors | HEK-293 ATXN2-luciferase reporter, luminescence, 24 h | AID 1745845; note: nearly all actives have a fitted effect of over 55% in size
#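 qHTS (up to 57 uM final) was run with 24 h compound exposure of reporter cells at 37 °C. Each well was multiplexed: SteadyGlo luminescence measured ATXN2-luciferase expression after a fluorogenic Gly-Phe-AFC viability readout (25 uM final).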
# ALOX12 inh = inhibitors of human 12S-lipoxygenase ALOX12 | purified 12hLO, xylenol orange hydroperoxide absorbance | Potency, µM (highest dose often 108 µM), actives largely listed as inhibitors | hit rate 1.1% among 580,000 | AID 1671190
# Target sequence (P18054 whole entry, looked up): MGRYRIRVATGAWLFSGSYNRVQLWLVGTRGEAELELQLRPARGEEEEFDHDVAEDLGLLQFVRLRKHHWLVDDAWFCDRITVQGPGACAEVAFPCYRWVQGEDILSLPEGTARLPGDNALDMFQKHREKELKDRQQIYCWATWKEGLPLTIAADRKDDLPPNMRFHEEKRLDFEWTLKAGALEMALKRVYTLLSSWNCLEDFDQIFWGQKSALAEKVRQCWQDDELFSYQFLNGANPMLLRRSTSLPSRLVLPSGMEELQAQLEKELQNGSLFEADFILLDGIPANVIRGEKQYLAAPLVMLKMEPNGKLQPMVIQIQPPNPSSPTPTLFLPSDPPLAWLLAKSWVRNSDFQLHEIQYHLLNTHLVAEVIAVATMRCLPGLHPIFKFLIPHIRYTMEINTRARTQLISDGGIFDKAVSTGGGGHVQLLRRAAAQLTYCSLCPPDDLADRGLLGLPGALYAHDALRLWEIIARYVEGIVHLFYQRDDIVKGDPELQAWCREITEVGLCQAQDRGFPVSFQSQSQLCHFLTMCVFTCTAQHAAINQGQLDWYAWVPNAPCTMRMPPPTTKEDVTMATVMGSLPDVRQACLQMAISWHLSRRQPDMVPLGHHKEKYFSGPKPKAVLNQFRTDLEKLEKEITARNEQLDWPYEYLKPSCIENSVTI
#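 Purified human 12hLO (150 nM final) in 25 mM Hepes, 0.01% Triton X-100, pH 7.0 was preincubated 15 min at room temperature with compound. Then 40 uM arachidonic acid was added, 30 min. Hydroperoxide was read by Fe-XO absorbance ratio 573/405 nm.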
# Numbers stand for hits; n = inactive; u = inconclusive; x = no result shown; ! = not active in a repeat; [ ] = dose if it differs, or a comment. Calls come from the whole dose curve; as a rule, active = well fitted curve in the direction sought with a large enough effect; inconclusive = small, poorly fitted or top-dose-only effect, or another doubt; inactive = no such curve, though single readings can be large; an effect the other way counts as inactive or inconclusive.
SMILES,TGFb SMAD3 inh,HepG2 viability,S2 tox,ATXN2 expr inh,ALOX12 inh
CC1=C[C@@H](CNS(=O)(=O)c2ccccc2)[C@H](C(C)C)C[C@H]1CC(=O)NCc1ccc(C#N)cc1,x,x,x,x,35µM
COc1cccc(NC(=O)COc2nc(C(C)C)c3c(c2C#N)CCCC3)c1,x,x,x,x,n
Cc1cc(C)cc(C(=O)N2CCN(Cc3nc(N)c4ccccc4n3)CC2)c1,x,x,x,x,n
CCc1ccccc1NC(=O)CCS(=O)(=O)c1ccc2c(c1)oc(=O)n2C,x,x,x,x,n
CCCCCCNC(=O)O[C@H]1Cn2c(=O)ccc(=O)n2[C@@H]2CN(S(=O)(=O)c3ccc(C)cc3)C[C@]12O,u,n,20µM,14.1µM,u
COc1ccc(CCN(C)C(=O)c2cccc3c(=O)c(C)c(-c4ccccc4)oc23)cc1OC,x,x,x,x,n
COc1ccccc1NC(=O)c1ccccc1C(=O)Nc1ccccc1OC,n,n,n,n,n
Cc1ccnc2c(O)cccc12,3.55µM,3.98µM,x,x,x
COc1cccc(Nc2nc(-c3sc(NC(=O)c4ccco4)nc3C)cs2)c1,n,n,u,u,6.3µM
Cc1ccc(SCCNC(=S)NC2CC2)cc1,x,x,x,x,n
COc1ccc(-c2nc(CSC(C)C(=O)Nc3ccccc3)co2)cc1 (centres undefined),x,x,x,x,n
Cc1nn(-c2nc3ccccc3[nH]2)c(=O)c2ccccc12,n,3.2µM,n,0.4µM,n
COc1ccc(OCc2cccc(C(=O)NN)c2)cc1,n,n,n,2.2µM,n
CCCCCOc1c(Cl)cc(C(=O)N(Cc2ccc(C)o2)C2CCS(=O)(=O)C2)cc1Cl (centres undefined),18µM,n,u,u,n
COC(=O)c1cc(C(=O)OC)n(Cc2ccc(F)cc2)c1C,n,n,n,n,n
O=C(CSc1ccc(Cl)cc1)N/N=C/c1ccc([N+](=O)[O-])o1,u,n,u,u,40µM
COc1ccc(Nc2nc3cc(-c4ccccc4C)sc3c(=O)n2C)cc1OC,u,n,u,n,35.5µM
O=C(CCS(=O)(=O)c1ccc(F)cc1)Nc1ccc(OC(F)F)c(Cl)c1,x,x,x,x,n
CCN1/C(=C/C(C)=C/c2sc3ccccc3[n+]2CC)Sc2ccccc21,4.5µM,n,5.6µM,u,35µM!
CCOC(=O)CNC(c1ccccc1)c1cc(Br)ccc1NC(=O)CCN1CCOCC1 (centres undefined),u,13µM,u,x,u
COCCN1CC2(CCC1=O)CCN(c1nc(C(C)C)ccc1C#N)CC2,x,x,x,x,n
S=c1[nH]nc(COc2ccc(Cl)cc2)n1Cc1ccco1,n,n,n,n,40µM
CCCN1CCC(NC(=O)c2cccs2)CC1,x,x,x,x,n
CC(C)C[C@H](NC(=O)c1nc[nH]c1C(=O)NCCCCCNC(=O)OC(C)(C)C)C(=O)OC(C)(C)C,u,n,x,u,n
Cc1cnc(NC(=O)C(C)N2CCN(C)CC2)s1 (centres undefined),n,n,n,x,2.5µM
SMILES,TGFb SMAD3 inh,HepG2 viability,S2 tox,ATXN2 expr inh,ALOX12 inh
Cc1ccc(NC(=O)C2SC(=Nc3ccccc3)C(C(=O)Nc3ccc(Cl)cc3)=C2N)cc1 (centres undefined),n,n,n,n,x
COc1ccc(CN2CCCCCC2)cc1Br,n,n,n,n,1µM
S=c1nc2ccccc2c2nc(-c3ccccc3Br)[nH]n12,n,n,u,25µM,n
C#CCOc1c(Cl)cc(/C=C2/C(=O)ON=C2C)cc1OC,n,n,n,n,28µM
CC(C)c1ccc(/C=C/c2[nH]c(=O)[nH]c(=O)c2[N+](=O)[O-])cc1,u,16µM,n,x,u
CN(C)CC[C@H](CSc1ccccc1)Nc1ccc(S(=O)(=O)NC(=O)c2ccc(N3CCN(Cc4ccccc4-c4ccc(Cl)cc4)CC3)cc2)cc1[N+](=O)[O-],x,x,x,n,n
CC(C)NS(=O)(=O)c1cccc2nsnc12,n,n,n,n,n
Cc1ccc(CNC(=O)Cc2csc(-c3ccccn3)n2)cc1F,x,x,x,x,n
NC(=O)C1CCN(c2cc(-c3noc([C@@H]4CCCN4Cc4ccc(F)c(F)c4)n3)ccn2)CC1,x,x,x,x,n
Cc1ccc(NC(=O)C(Sc2cccc[n+]2[O-])c2ccccc2)cc1 (centres undefined),x,x,x,x,n
Cc1oc2cc(O)ccc2c(=O)c1-c1nc2ccccc2s1,x,x,x,x,n
CCC(C)NC(=O)Cn1c(=O)n(C)c(=O)c2sc(N3CCCC3)nc21 (centres undefined),x,x,x,x,n
CCOc1ccc(CN(C)CC(O)COC(c2ccc(OC)cc2)c2ccc(OC)cc2)cc1 (centres undefined),u,n,n,n,u
O=C(C1CCCN(Cc2ccccc2[N+](=O)[O-])C1)N1CCCCC1 (centres undefined),n,n,n,x,2µM
O=C(C1=C(O)C(=O)N(c2ncccn2)C1c1ccc(Cl)c(Cl)c1)c1ccco1 (centres undefined),n,n,n,n,2µM
O=C1CCCCCN1C1CCN(Cc2ccccc2C(F)(F)F)CC1,x,x,x,x,n
C=CCn1c(SCC(=O)NC2CCCC2)nc2scc(-c3ccco3)c2c1=O,n,n,n,n,45µM
N=c1nc(-c2ccccc2)n(-c2ccccc2)s1,n,n,x,x,x
OC(COc1cccc2ccccc12)CN1CCN(c2ccc(Cl)cc2)CC1 (centres undefined),16µM,n,u,x,n
NC(CSC(c1ccccc1)(c1ccccc1)c1ccc2c(c1)OCO2)C(=O)O (centres undefined),n,n,n,x,12.6µM
O=C(CC1C(=O)Nc2nc(SCc3ccccc3)nn21)Nc1cccc(C(F)(F)F)c1 (centres undefined),x,x,x,x,n
COc1ccc2nc(NC(=O)CN3C(=O)NC4(CCCCC4)C3=O)sc2c1,n,4.5µM,u,n,n
Cn1c(=O)c2c(nc(CN3CCc4ccccc4C3)n2CC(=O)c2ccccc2)n(C)c1=O,7.9µM,n,n,n,n
CC(C1CC2CCC1C2)n1c(-c2cccs2)n[nH]c1=S (centres undefined),n,n,n,n,45µM
COc1ccccc1NC(=O)c1ccccc1NC(=O)c1ccccc1C(=O)O,n,n,u,x,1.8µM
SMILES,TGFb SMAD3 inh,HepG2 viability,S2 tox,ATXN2 expr inh,ALOX12 inh
O=C(Cc1ccc(Cl)cc1Cl)N1CCN(c2ccccc2O)CC1,x,x,x,x,40µM
c1ccc(CN2CCCNCC2)cc1,x,x,x,x,n
CC1CCN(S(=O)(=O)c2ccc3c(ccn3CCC(=O)NCCCN3CCOCC3)c2)CC1,x,x,x,x,n
COCc1nc(C2CCN(S(=O)(=O)c3ccc(C#N)cc3)C2)no1 (centres undefined),x,x,x,x,n
O=c1ccc2nc3ccccc3sc-2c1,20µM,25µM,25µM,u,u
COc1cccc(C(=O)CN2CCN(S(=O)(=O)c3ccc(Cl)cc3)CC2)c1,u,n,n,n,56µM
CCOc1ccc(C(=O)NC(=S)Nc2ccccc2N2CCOCC2)cc1Br,n,n,n,n,25µM

# Screening data: PubChem, National Center for Advancing Translational Sciences (NCATS)
